{
  "source": "PubChem BioAssay AID504408",
  "about": "(Broad Institute, 2011)",
  "note": "Out of some 300,000 compounds screened, about 5,200 (1.7%) were called active. This is one part of a sample in which actives are shown more often than they occur. Values without a mark were called inactive.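 Rule for the calls: active = mean replicate activation of at least 50% with a set share of replicates each reaching 50%; inconclusive = only one of those two conditions met; inactive = mean below 50% and too few replicates reaching it.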",
  "data": [
    {"test": "HSF-1 response element luciferase induction – NIH3T3-HGL cells, MG132 stress, luminescence, single point, primary screen (AID 504408);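 note: 0% = median of the neutral control wells and 100% = twice that signal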", "details": "NIH3T3-HGL HSF-1 luciferase reporter, MG132, 8 h; at 9 µM; stronger effect = higher value; 100% = twice DMSO control signal", "values": [
      {"smiles": "CN(C)CCn1c2c(c(SCC(=O)Nc3ccccc3C(F)(F)F)nc1=O)CCCC2", "activation": "-8.06%"},
      {"smiles": "Cc1ccc(O)c(CNc2nc3ccccc3[nH]2)c1", "activation": "83.1% (active)"},
      {"smiles": "COc1ccc(-c2csc(-c3cccs3)n2)cc1OC", "activation": "19.1%"},
      {"smiles": "CCC(C)NC(=O)C1c2ccccc2C(=O)N1Cc1ccccc1", "note": "(configuration not stated)", "activation": "16.4%"},
      {"smiles": "O=C(/C=C/NCc1ccc(F)cc1)c1ccccc1", "activation": "57.4% (active)"},
      {"smiles": "O=C(Cn1nc(CNc2ccc(Cl)cc2)[n+]2c1CCCCC2)c1ccc(Cl)cc1", "activation": "19.7%"},
      {"smiles": "Cc1nc(-c2ccc(Cl)cc2)sc1C(=O)CBr", "activation": "75.1% (active)"},
      {"smiles": "Nc1nc(-c2ccccc2)cc(-c2ccccc2)n1", "activation": "21.8%"},
      {"smiles": "COc1ccc2c(Cl)c(C(=O)NCc3ccco3)sc2c1", "activation": "59.8% (active)"},
      {"smiles": "CCOC(=O)C1=C(C)N=c2s/c(=C\\C(=O)OC)c(=O)n2C1c1ccc(OC)cc1", "note": "(configuration not stated)", "activation": "61.6% (active)"},
      {"smiles": "CCC1CCC/C1=N\\NC(=O)c1ccc(Cl)cc1", "note": "(configuration not stated)", "activation": "9.99%"},
      {"smiles": "CCOc1ccc(S(=O)(=O)N2CCC(C(=O)OCc3ccc(OC)cc3)CC2)cc1", "activation": "10.2%"},
      {"smiles": "CC(C)CC(=O)N/C(N)=N/c1nc2ccccc2s1", "activation": "10.3%"},
      {"smiles": "CCN1C(=O)[C@@H]2[C@@H](c3ccc(-c4cccc(Cl)c4)cc3)N3CCC[C@@]3(C(=O)OC)[C@@H]2C1=O", "activation": "15%"},
      {"smiles": "COc1ccc(CCNC(=O)C(=O)NCC2CCCN2S(=O)(=O)c2cccs2)cc1OC", "note": "(configuration not stated)", "activation": "-2.01%"},
      {"smiles": "CCCCN(C1CCS(=O)(=O)C1)S(=O)(=O)c1ccc(C(C)C)cc1", "note": "(configuration not stated)", "activation": "0.442%"},
      {"smiles": "Cc1ccc(-c2csc(NC(=O)Cn3[nH]c(=O)c4ccccc4c3=O)n2)cc1", "activation": "-17.7%"},
      {"smiles": "Cc1ccc(O)c(NC(=S)NC(=O)COc2ccc(Br)cc2)c1", "activation": "12.4%"},
      {"smiles": "CC(OC(=O)CNC(=O)c1cccc(F)c1)C(=O)NC1CCCCC1C", "note": "(configuration not stated)", "activation": "-3.7%"},
      {"smiles": "O=[N+]([O-])C(=c1ccc2c(c1)N1C3=C(CCCC3)CC3CCCCC31N=2)[N+](=O)[O-]", "note": "(configuration not stated)", "activation": "74.2% (active)"},
      {"smiles": "COC(=O)c1ccc(SCc2ccccc2)nc1", "activation": "18.6%"},
      {"smiles": "Cc1cc(C)c2c3c(sc2n1)C(c1ccccc1)C(C#N)=C(N)O3", "note": "(configuration not stated)", "activation": "-10.5%"},
      {"smiles": "O=C(CSc1nc2ccc([N+](=O)[O-])cc2[nH]1)c1ccc(Cl)cc1", "activation": "9.88%"},
      {"smiles": "CC(C)c1cc(C(=O)N/N=C/C(Br)=C/c2ccccc2)n[nH]1", "activation": "40.2%"},
      {"smiles": "COc1cccc(C(=O)Nc2ccc(N3CCN(C(=O)c4ccco4)CC3)cc2)c1", "activation": "-17.6%"},
      {"smiles": "Cc1ccc(OC(=O)c2cc3ccccc3o2)cc1", "activation": "5.61%"},
      {"smiles": "Cc1cc(C(=O)N/N=C/c2ccc(N3CCOCC3)cc2)c(C)o1", "activation": "-5.06%"}
    ]}
  ]
}
